# Shown are actives, neighbours in structure and some others; about 3.2% of the full set was active somewhere.
# Mcl1-Noxa inh = Mcl-1/Noxa interaction inhibition; Q07820; TR-FRET Mcl-1/Noxa peptide binding, 2 h; inhibition, % at 21.7 µM; 220,000 compounds, 1.5% hits; AID 1022;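 active means compounds that cut the protein-peptide binding signal by more than 50% relative to plate controls in a single-dose test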;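 further: His-tagged Mcl-1 with rhodamine Noxa BH3 peptide and terbium anti-His antibody; 0% = Mcl-1 plus Noxa peptide wells and 100% = peptide-only wells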
# p47phox inh = blocks human p47phox regulatory protein of NADPH oxidases; P14598; p47phox/p22phox peptide binding, fluorescence polarization, 2 h; inhibition, % at 24.7 µM; 220,000 compounds, 0.53% hits;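 active means inhibition above about 30%, limit read from the data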;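 further: 0% = p47phox with labelled peptide and 100% = labelled peptide alone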
# Mcl1 Bid PPI = Mcl-1/Bid interaction inhibition. Q07820. TR-FRET Mcl-1/Bid-Dy647 peptide binding, 1536-well. inhibition, % at 21.7 µM. 220,000 compounds, 0.97% hits. AID 1021;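 active means compounds that cut the binding signal by more than half at the single screening dose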;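 further: His-tagged Mcl-1 with europium anti-His antibody binding Bid BH3 peptide; 0% = Mcl-1 plus peptide wells and 100% = peptide-only wells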
# 14-3-3 Bad PPI = disrupts binding of bovine 14-3-3 zeta to phospho-Bad peptide; AID 781; 220,000 compounds, 0.71% hits; inhibition, % at 21.7 µM; TR-FRET 14-3-3zeta/Dy647-pBad peptide displacement, 1 h;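 active means inhibition above about 70%, limit read from the data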;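 further: 0% = full 14-3-3 plus peptide FRET controls and 100% = background without 14-3-3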
# Target sequence (P63103 whole entry, looked up): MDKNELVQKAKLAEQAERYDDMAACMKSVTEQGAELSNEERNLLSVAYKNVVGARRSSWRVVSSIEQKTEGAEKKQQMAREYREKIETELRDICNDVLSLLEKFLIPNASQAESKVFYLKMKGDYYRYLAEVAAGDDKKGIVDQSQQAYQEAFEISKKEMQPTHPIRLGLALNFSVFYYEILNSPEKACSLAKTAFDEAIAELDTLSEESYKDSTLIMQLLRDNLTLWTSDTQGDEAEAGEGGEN
# Bim-Mcl-1 = disrupts Bim peptide binding to human Mcl-1. Q07820. Bead-based flow cytometry, Bim peptide-Mcl-1 binding. inhibition, % at 10 µM. 190,000 compounds, 0.1% hits. AID 1009; in the data active means inhibition above about 40%;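 further: 0% = no compound tracer wells and 100% = peptide blocker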
# Starred values were filed as active, the others as inactive; . = no result shown.
SMILES,Mcl1-Noxa inh,p47phox inh,Mcl1 Bid PPI,14-3-3 Bad PPI,Bim-Mcl-1
Nc1ccccc1C(=O)NNc1c2ccccc2nc2ccccc12,42,-4,-44,-7,.
CCOC(=O)c1c(NC(=O)COC(=O)Cn2c(C)nc3ccccc32)sc2c1CCCC2,3,15,56*,88*,-149
O=C(Nc1cccc(-c2csc(Nc3cccc(C(F)(F)F)c3)n2)c1)c1cc([N+](=O)[O-])cc(C(F)(F)F)c1,12,4,-82,-1,.
CCC1=NN2C(=N)/C(=C\c3cccn3-c3cccc(Cl)c3)C(=O)N=C2S1,41,-23,-65,-16,0
N#CC1=C(N)N2C(=C(C#N)C1c1ccc(Br)cc1)Nc1ccccc12 (centres undefined),50,6,51*,6,-5
COc1ccc(CN2CCN(C(=O)CC(C)C)CC2)cc1OC,3,-3,33,74*,-3
CN(C)c1ccc(CNCCC2CCOC(C)(C)C2)cc1 (centres undefined),23,-11,-6,92*,0
O=C(Nc1ccc(N2CCCC2)cc1)C(Cl)c1ccccc1 (centres undefined),56*,-3,-69,2,0
O=C1CC(Cc2ccccc2)C(=O)N1CCCn1ccnc1 (centres undefined),25,-12,33,75*,-2
Cc1ccc2cc3c(N)c(C(=O)N4CC(=O)Nc5ccccc54)sc3nc2c1,58*,-66,8,30,0
CCOC(=O)c1c(NC(=O)C(=O)N/N=C/c2ccc(O)c(OC)c2)sc2c1CCCCC2,17,-9,-21,-14,0
COc1ccc(OC)c(CCNC(=O)Cn2sc3nc(C)cc(C)c3c2=O)c1,56*,17,-19,6,-10
C#CCOCCOCCOCCNc1nc(N2CCN(C(=O)[C@H](CCCCN)n3cc(CCCC)nn3)CC2)nc(N2CCN(C(=O)[C@H](Cc3ccc(O)cc3)n3cc(CCO)nn3)CC2)n1,45,63*,57*,42,-1
COc1ccc(C(=O)Nc2nc3cc(OC)c(OC)cc3c(=O)[nH]2)cc1,-8,-5,99*,4,10
O=C(CSc1ccsc1[N+](=O)[O-])Nc1cc(F)ccc1F,104*,-6,-11,83*,-4
O=Cc1cc2ccccc2nc1SCCCF,4,-10,3,-9,-2
CCn1ccc(C(=O)Nc2c(C)nn(Cc3c(F)c(F)c(F)c(F)c3F)c2C)n1,-3,2,-18,-6,-5
Cc1[nH]c2c(C)cccc2c1CC(=O)O,7,-11,-40,86*,-1
CCN(CC)S(=O)(=O)c1ccc(N2CCOCC2)c(NS(=O)(=O)c2ccc(C)c(C)c2)c1,-17,-12,-21,-10,-7
Cn1c(=O)c2[nH]c(CN(Cc3ccccc3)Cc3ccccc3)nc2n(C)c1=O,-18,0,-7,15,2
COc1ccc(CN2CCN(c3ncccn3)CC2)c(OC)c1,18,14,36,38,1
O=C(CSCc1ccc(Cl)cc1)Nc1ccc(S(=O)(=O)N2CCOCC2)cc1,3,2,-17,-21,-3
O=C(Nc1ccccc1F)Nc1ccccc1OC(F)F,4,-10,-37,-4,-3
CCOC(=O)c1sc(NC(=O)CSc2nncn2C)nc1C,3,1,13,0,-2
Cc1ccc(OCC(=O)NC2=NCCS2)cc1,13,47*,6,-4,0
SMILES,Mcl1-Noxa inh,p47phox inh,Mcl1 Bid PPI,14-3-3 Bad PPI,Bim-Mcl-1
O=C1N=c2ccccc2=C1c1c(O)n(-c2cccc(F)c2)[nH]c1=O,102*,17,73*,34,-10
COCCNC(=S)N/N=C1\CC(C)CC(C)(C)C1 (centres undefined),-16,-12,-7,-4,-3
CCN(CC)c1ccc(NC(=O)Cn2ncc3c(C)n(Cc4ccccc4F)c(C)c3c2=O)c(C)c1,64*,-2,65*,48,3
O=c1[nH]c(CSc2nc(-c3ccccc3)cs2)nc2ccccc12,19,-18,-8,-19,-4
CCn1cc(S(=O)(=O)Nc2cc(F)ccc2C)cn1,2,-1,-4,92*,0
CCCCc1ccc(N/C(N)=N/c2nc(C)cc(C)n2)cc1,14,0,-5,-17,.
O=C(CCN1C(=O)/C(=C/c2cccc(Br)c2)SC1=S)NNC(=O)c1cccnc1,46,15,67*,50,7
CN=c1scc(-c2ccc([N+](=O)[O-])cc2)n1/N=C/c1ccco1,39,-47,-3,-5,-2
O=C(NCCN1CCOCC1)c1cc(Cl)ccc1[N+](=O)[O-],7,3,5,2,73*
O=C(NC1CC1)c1cc(-c2ccco2)nc2ccccc12,105*,19,39,83*,.
Brc1ccc(CN2CCN(c3ccccn3)CC2)s1,10,-19,23,85*,1
O=C(NC(=S)N1CCCc2ccccc21)c1ccc(Cl)cc1,51*,-1,-53,-4,-5
CCOC(=O)c1[nH]c(C)c(C(=O)OCC(=O)Nc2sc3c(c2C#N)CCCCC3)c1C,13,-16,-6,-4,-1
Cc1cc(=O)c2cc3nc(-c4cccnc4)oc3c(Br)c2o1,54*,-10,-52,28,.
COc1ccc(NC(=O)c2ccc(-n3nc(C)cc3C)cc2)cc1OC,10,38*,-17,-9,0
CC1SC(C)C(=O)N(CC(=O)Nc2ccc3c(c2)OCO3)C1=O (centres undefined),34,-5,-19,1,-2
Oc1ccc(Cc2ccc(Cl)cc2)c(O)c1,4,-15,-8,-4,.
O=C(Nc1nccs1)c1cc(-c2ccco2)nc2ccccc12,81*,-9,-88,-1,-8
O=C1c2ccccc2-c2onc3ccc(NCCCn4ccnc4)c1c23,-281,-237,60*,8,63*
CCc1cc(=O)oc2cc3occ(-c4ccc(OC)c(F)c4)c3cc12,1,47*,67*,94*,-25
O=C(COC(=O)[C@@H]1CC(O)CN1S(=O)(=O)c1ccc2c(c1)OCCO2)NCc1ccc(F)cc1 (some centres undefined),11,-1,-20,-7,0
Cc1ccccc1NC(=O)C(C)n1c2ccccc2c2nc(=O)cc(C)n21 (centres undefined),-9,-3,-10,7,.
Cc1ccc(-c2ccc(/C=N/O)o2)cc1[N+](=O)[O-],5,-9,-3,3,0
O=C(NCc1nnc(SCC(=O)N2CCOCC2)o1)c1c(F)cccc1Cl,19,-14,77*,-12,3
NNC(=O)CCN(Cc1ccco1)S(=O)(=O)c1ccc(Cl)cc1,11,-9,5,-1,.
O=C(CSc1ncnc2[nH]ncc12)Nc1nc(-c2ccc(F)c(F)c2)cs1,-46,-75,-55,74*,-1
